# From publication PMC7862700, “An all-to-all approach to the identification of sequence-specific readers for epigenetic DNA modifications on cytosine”
# Legend:
# Experiment in all cases: DAPPL (digital affinity profiling via proximity ligation, sequencing); 10 mM Tris-HCl pH 7.5, 50 mM NaCl, 1 mM DTT, 4% glycerol, room temperature, 30 min; GST-TFs on glutathione beads, 16-mer random dsDNA library, 0.1% formaldehyde crosslink after washing; high values mean tight binding
# [1] = molecular target: T1, FLI1 (Homo sapiens, UniProt Q01543 1-452); details: protein: recombinant; tags: N-terminal GST; dsDNA, one strand shown
# T1 sequence: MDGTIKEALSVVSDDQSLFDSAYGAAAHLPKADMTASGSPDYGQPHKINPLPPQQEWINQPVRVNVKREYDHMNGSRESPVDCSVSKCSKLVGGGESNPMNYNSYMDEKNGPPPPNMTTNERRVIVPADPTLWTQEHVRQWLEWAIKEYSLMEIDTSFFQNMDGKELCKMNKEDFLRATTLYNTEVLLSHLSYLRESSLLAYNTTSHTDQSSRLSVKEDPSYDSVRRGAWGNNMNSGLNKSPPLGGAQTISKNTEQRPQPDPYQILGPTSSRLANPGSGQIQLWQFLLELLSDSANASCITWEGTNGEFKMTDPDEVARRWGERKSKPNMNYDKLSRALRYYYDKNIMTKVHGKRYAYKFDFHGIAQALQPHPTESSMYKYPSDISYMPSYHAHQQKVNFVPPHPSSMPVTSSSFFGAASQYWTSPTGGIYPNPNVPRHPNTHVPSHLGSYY
# Outline: (§1)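 A tag-only sample was pooled with DNA-barcoded human transcription factors that had been expressed in yeast as GST fusions and captured on glutathione beads. The pools were incubated for 30 min at room temperature with 200 nmole of a random double-stranded 16-mer DNA library in Tris/NaCl/DTT/glycerol buffer, then washed, crosslinked with 0.1% formaldehyde, proximity-ligated (BsaI/T4 ligase, 1 h, 37 °C), PCR-amplified and sequenced on an Illumina NextSeq500. Binding signal is each hexamer's read frequency for a factor divided by its frequency for the tag-only sample.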
# [2] = molecular target: T2, ELK1 (Homo sapiens, UniProt P19419 1-428); details: protein: recombinant; tags: N-terminal GST; dsDNA, one strand shown
# T2 sequence: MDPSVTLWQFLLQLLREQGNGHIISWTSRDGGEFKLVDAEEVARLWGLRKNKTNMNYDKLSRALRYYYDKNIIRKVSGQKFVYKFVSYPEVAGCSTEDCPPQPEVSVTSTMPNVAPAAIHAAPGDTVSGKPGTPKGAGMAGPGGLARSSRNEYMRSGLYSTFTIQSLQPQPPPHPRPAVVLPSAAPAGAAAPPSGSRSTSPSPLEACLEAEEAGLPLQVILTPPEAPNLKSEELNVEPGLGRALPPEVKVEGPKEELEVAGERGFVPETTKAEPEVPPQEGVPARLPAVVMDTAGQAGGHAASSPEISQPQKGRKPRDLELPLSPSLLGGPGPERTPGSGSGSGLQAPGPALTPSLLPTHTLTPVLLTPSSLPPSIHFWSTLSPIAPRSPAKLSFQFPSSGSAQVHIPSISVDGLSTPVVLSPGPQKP
# Outline: as §1
# [3] = molecular target: T3, GABPA (Homo sapiens, UniProt Q06546 1-454); details: protein: recombinant; tags: N-terminal GST; dsDNA, one strand shown
# T3 sequence: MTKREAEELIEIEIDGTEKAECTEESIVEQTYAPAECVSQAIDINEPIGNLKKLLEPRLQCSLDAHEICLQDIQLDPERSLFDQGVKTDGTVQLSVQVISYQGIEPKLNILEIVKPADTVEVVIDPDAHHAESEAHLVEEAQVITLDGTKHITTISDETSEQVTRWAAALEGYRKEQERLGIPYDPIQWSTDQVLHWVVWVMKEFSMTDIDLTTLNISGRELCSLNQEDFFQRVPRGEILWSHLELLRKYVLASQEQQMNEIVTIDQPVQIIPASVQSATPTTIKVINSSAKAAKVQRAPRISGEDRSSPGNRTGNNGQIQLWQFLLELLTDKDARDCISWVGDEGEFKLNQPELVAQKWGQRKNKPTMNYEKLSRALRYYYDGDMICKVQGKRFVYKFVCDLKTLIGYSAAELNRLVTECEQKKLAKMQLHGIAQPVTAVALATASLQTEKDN
# Outline: as §1
# [4] = molecular target: T4, ERG (Homo sapiens, UniProt P11308 1-479); details: protein: recombinant; tags: N-terminal GST; dsDNA, one strand shown
# T4 sequence: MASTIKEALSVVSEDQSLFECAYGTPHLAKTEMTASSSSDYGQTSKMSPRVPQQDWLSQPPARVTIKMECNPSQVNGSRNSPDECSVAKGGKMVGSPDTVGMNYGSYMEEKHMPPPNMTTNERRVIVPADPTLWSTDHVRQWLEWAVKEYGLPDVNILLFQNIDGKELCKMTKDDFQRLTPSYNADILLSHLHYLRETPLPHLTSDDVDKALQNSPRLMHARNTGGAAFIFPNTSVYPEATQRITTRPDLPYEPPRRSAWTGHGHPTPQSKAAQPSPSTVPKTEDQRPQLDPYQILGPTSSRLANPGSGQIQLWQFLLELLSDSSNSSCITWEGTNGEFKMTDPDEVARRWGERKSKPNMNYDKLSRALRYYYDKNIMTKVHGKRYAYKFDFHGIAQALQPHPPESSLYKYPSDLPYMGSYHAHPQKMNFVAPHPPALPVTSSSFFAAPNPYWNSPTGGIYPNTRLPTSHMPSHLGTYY
# Outline: as §1
# [5] = molecular target: ELF1 (Homo sapiens, UniProt P32519 1-619); details: protein: recombinant; tags: N-terminal GST; dsDNA, one strand shown
# Outline: as §1
# [6] = molecular target: T5, EHF (Homo sapiens, UniProt Q9NZC4 1-300); details: protein: recombinant; tags: N-terminal GST; dsDNA, one strand shown
# T5 sequence: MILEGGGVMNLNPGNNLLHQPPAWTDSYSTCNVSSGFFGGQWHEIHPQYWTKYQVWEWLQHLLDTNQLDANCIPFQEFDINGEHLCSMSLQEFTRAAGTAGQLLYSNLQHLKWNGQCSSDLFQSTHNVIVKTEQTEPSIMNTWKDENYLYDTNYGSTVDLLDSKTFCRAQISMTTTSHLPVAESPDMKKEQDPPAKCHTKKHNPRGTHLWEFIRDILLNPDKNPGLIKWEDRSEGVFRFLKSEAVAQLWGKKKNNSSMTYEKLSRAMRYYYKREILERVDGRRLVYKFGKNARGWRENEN
# Outline: as §1
# [7] = molecular target: SPI1 (Homo sapiens, UniProt P17947 1-270); details: protein: recombinant; tags: N-terminal GST; dsDNA, one strand shown
# Outline: as §1
# [8] = molecular target: SPIB (Homo sapiens, UniProt Q01892 1-262); details: protein: recombinant; tags: N-terminal GST; dsDNA, one strand shown
# Outline: as §1
# [9] = molecular target: T6, ELK3 (Homo sapiens, UniProt P41970 1-407); details: protein: recombinant; tags: N-terminal GST; dsDNA, one strand shown
# T6 sequence: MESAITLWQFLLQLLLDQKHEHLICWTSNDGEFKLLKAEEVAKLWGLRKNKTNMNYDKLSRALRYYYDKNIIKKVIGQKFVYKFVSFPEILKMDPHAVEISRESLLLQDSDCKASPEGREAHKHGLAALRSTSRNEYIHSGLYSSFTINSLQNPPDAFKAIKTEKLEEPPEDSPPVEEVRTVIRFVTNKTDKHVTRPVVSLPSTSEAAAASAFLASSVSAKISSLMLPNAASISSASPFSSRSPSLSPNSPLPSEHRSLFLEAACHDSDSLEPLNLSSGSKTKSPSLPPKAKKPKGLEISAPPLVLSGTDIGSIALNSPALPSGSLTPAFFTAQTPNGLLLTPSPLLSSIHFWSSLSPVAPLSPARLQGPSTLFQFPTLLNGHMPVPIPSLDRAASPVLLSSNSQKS
# Outline: as §1
# [10] = molecular target: T7, FEV (Homo sapiens, UniProt Q99581 1-238); details: protein: recombinant; tags: N-terminal GST; dsDNA, one strand shown
# T7 sequence: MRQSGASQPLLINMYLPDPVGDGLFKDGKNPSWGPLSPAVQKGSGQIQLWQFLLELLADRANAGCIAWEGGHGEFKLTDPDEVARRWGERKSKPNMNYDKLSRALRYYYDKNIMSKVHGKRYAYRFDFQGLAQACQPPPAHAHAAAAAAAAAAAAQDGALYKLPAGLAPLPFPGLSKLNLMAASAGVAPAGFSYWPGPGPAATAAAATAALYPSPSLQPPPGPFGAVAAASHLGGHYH
# Outline: as §1
# [11] = molecular target: ETV5 (Homo sapiens, UniProt P41161 1-510); details: protein: recombinant; tags: N-terminal GST; dsDNA, one strand shown
# Outline: as §1
# [12] = molecular target: HSF1 (Homo sapiens, UniProt Q00613 1-529); details: protein: recombinant; tags: N-terminal GST; chain copies: 3; dsDNA, one strand shown
# Outline: as §1
# [13] = molecular target: T8, SPIC (Homo sapiens, UniProt Q8N5J4 1-248); details: protein: recombinant; tags: N-terminal GST; dsDNA, one strand shown
# T8 sequence: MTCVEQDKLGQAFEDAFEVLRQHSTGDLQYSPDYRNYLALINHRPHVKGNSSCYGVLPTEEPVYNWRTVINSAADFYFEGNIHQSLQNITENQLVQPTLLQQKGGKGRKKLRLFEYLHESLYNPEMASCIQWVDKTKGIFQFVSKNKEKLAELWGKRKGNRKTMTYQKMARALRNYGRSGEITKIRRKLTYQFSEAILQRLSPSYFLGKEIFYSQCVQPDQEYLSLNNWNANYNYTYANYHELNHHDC
# Outline: as §1
# [14] = molecular target: ELF4 (Homo sapiens, UniProt Q99607 1-663); details: protein: recombinant; tags: N-terminal GST; dsDNA, one strand shown
# Outline: as §1
# [15] = molecular target: T9, ELK4 (Homo sapiens, UniProt P28324-2 1-405); details: protein: recombinant; tags: N-terminal GST; dsDNA, one strand shown
# T9 sequence: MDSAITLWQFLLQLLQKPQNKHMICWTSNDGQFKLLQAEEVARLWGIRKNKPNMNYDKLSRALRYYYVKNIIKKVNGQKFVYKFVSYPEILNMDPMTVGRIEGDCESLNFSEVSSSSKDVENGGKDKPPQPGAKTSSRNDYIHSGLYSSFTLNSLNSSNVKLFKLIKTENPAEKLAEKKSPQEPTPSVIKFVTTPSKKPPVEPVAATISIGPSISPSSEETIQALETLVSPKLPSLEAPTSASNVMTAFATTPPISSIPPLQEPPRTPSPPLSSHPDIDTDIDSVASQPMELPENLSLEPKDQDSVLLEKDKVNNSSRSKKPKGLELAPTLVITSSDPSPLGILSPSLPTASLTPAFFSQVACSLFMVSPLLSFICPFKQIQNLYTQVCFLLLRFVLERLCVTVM
# Outline: as §1
# [16] = molecular target: T10, ETV2 (Homo sapiens, UniProt O00321 1-342); details: protein: recombinant; tags: N-terminal GST; dsDNA, one strand shown
# T10 sequence: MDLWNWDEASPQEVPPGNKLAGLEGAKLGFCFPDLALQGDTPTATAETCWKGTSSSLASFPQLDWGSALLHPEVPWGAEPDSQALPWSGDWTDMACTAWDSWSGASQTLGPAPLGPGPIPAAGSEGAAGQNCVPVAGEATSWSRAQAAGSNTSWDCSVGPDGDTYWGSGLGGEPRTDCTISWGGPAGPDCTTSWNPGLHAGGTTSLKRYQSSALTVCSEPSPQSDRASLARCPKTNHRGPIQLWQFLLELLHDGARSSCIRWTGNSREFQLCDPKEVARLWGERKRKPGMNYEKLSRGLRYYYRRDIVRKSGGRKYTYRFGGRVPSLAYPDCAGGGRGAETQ
# Outline: as §1
# [17] = molecular target: T11, ELF3 (Homo sapiens, UniProt P78545 1-371); details: protein: recombinant; tags: N-terminal GST; dsDNA, one strand shown
# T11 sequence: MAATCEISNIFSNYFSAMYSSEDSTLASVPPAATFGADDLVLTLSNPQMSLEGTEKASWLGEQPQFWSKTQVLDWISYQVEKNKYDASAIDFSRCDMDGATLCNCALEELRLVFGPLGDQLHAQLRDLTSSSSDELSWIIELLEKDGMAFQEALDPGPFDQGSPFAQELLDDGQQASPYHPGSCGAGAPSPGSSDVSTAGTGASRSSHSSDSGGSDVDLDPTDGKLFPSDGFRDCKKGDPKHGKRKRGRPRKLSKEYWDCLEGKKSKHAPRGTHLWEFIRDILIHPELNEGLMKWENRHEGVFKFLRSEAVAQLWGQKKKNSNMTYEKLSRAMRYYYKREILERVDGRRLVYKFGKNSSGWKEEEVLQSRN
# Outline: as §1
# [18] = molecular target: CRX (Homo sapiens, UniProt O43186 1-299); details: protein: recombinant; tags: N-terminal GST; dsDNA, one strand shown
# Outline: as §1
# [19] = molecular target: ETV1 (Homo sapiens, UniProt P50549 1-477); details: protein: recombinant; tags: N-terminal GST; dsDNA, one strand shown
# Outline: as §1
# Sequence of HSF1 (Q00613 whole entry): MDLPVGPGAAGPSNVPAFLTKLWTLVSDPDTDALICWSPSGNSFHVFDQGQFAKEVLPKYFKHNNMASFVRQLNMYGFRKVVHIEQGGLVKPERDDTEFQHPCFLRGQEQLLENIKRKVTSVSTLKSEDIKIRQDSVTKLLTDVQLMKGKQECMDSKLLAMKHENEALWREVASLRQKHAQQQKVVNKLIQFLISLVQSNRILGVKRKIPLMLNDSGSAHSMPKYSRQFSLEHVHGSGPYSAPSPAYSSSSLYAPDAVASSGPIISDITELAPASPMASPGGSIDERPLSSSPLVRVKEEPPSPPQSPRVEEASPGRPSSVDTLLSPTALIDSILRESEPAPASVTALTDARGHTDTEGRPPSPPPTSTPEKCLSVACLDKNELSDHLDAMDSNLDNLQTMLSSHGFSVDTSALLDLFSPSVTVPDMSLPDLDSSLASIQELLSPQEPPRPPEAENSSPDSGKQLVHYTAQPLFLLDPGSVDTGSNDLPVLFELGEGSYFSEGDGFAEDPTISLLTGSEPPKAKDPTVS
# Sequence of ELF4 (Q99607 whole entry): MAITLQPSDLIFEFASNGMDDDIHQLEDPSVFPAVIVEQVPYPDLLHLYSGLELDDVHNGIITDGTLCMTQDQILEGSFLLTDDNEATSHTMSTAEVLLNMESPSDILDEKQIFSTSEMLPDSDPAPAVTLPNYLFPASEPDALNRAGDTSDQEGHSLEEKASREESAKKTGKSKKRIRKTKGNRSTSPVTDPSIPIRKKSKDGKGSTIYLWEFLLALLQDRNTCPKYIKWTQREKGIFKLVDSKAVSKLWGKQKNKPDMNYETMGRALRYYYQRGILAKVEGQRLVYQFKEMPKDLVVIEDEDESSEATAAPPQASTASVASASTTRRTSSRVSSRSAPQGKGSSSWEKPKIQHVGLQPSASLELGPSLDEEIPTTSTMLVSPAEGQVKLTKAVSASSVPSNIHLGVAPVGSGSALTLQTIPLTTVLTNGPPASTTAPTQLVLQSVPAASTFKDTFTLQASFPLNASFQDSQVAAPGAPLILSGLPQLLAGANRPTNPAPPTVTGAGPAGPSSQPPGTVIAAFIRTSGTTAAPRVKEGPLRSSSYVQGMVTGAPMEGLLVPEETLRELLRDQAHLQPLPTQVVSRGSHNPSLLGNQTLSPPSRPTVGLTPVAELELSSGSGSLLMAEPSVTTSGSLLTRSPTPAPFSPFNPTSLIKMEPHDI
# Sequence of ETV5 (P41161 whole entry): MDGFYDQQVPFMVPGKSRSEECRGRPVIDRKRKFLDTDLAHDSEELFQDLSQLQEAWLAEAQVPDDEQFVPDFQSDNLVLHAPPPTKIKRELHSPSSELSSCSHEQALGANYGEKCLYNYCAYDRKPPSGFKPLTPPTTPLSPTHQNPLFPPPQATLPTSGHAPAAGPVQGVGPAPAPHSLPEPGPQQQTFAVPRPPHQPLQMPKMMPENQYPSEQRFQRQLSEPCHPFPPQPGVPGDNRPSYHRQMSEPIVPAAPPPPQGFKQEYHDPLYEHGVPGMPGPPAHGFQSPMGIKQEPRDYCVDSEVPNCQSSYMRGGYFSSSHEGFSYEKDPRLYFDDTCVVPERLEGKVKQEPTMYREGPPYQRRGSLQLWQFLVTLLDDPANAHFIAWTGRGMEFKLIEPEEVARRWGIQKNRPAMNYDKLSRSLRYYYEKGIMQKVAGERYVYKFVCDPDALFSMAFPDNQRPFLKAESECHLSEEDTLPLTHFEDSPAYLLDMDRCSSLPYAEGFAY
# Sequence of SPIB (Q01892 whole entry): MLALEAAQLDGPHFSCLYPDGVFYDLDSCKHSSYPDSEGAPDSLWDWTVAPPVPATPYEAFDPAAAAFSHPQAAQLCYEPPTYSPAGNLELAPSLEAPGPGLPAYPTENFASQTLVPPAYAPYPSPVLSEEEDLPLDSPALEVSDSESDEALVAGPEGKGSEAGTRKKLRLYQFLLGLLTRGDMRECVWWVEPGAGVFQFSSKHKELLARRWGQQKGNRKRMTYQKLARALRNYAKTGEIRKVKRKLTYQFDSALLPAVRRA
# Sequence of ELF1 (P32519 whole entry): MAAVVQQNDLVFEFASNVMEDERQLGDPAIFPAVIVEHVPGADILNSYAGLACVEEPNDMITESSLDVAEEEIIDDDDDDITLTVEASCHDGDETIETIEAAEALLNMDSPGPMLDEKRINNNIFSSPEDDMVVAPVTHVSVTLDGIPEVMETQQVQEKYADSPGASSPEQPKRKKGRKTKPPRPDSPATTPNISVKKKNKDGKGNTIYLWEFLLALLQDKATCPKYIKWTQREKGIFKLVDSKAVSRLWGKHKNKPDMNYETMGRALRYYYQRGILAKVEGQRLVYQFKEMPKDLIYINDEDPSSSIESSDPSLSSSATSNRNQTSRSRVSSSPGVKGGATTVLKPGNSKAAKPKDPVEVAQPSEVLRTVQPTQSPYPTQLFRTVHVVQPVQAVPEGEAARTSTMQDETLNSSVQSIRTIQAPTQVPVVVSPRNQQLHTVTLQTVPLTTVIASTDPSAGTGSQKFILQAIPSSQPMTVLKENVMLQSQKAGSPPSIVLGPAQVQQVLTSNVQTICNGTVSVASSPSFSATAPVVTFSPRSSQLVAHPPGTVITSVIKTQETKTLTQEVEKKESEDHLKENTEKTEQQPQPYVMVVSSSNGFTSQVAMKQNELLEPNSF
# Sequence of ETV1 (P50549 whole entry): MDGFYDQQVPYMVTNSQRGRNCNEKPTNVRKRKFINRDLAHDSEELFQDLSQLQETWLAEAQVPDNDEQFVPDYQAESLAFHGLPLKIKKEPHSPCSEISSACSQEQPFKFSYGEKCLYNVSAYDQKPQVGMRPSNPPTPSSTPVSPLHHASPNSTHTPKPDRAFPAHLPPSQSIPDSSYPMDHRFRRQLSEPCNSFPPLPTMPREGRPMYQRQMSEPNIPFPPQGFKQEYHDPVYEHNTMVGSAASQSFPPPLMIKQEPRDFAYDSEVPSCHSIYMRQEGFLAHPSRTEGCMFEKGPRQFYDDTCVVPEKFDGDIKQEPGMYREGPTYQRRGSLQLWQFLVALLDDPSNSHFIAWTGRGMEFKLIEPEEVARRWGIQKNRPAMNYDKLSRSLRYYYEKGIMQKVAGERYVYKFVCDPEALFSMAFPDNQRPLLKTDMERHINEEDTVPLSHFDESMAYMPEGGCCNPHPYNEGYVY
# Sequence of CRX (O43186 whole entry): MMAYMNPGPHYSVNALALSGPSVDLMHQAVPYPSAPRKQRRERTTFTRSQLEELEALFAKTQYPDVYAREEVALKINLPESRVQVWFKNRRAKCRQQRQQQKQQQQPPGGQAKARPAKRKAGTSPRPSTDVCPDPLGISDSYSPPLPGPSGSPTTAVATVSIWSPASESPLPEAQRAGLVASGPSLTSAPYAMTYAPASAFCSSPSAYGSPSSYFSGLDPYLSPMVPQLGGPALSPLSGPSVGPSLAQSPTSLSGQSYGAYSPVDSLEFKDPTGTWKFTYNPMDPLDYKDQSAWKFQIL
sequence,measurement,setting,value
AGAAAT,binding signal,[1],"1.05 fold enrichment (6-mer frequency, TF over GST control)"
same,binding signal,[2],"1.13 fold enrichment (6-mer frequency, TF over GST control)"
same,binding signal,[3],"1.17 fold enrichment (6-mer frequency, TF over GST control)"
same,binding signal,[4],"1.1 fold enrichment (6-mer frequency, TF over GST control)"
same,binding signal,[5],"1.15 fold enrichment (6-mer frequency, TF over GST control)"
same,binding signal,[6],"1.16 fold enrichment (6-mer frequency, TF over GST control)"
same,binding signal,[7],"1.16 fold enrichment (6-mer frequency, TF over GST control)"
same,binding signal,[8],"1.11 fold enrichment (6-mer frequency, TF over GST control)"
same,binding signal,[9],"1.2 fold enrichment (6-mer frequency, TF over GST control)"
same,binding signal,[10],"1.12 fold enrichment (6-mer frequency, TF over GST control)"
same,binding signal,[11],"1.17 fold enrichment (6-mer frequency, TF over GST control)"
same,binding signal,[12],"2.04 fold enrichment (6-mer frequency, TF over GST control)"
same,binding signal,[13],"1.22 fold enrichment (6-mer frequency, TF over GST control)"
same,binding signal,[14],"1.15 fold enrichment (6-mer frequency, TF over GST control)"
same,binding signal,[15],"1.03 fold enrichment (6-mer frequency, TF over GST control)"
same,binding signal,[16],"1.19 fold enrichment (6-mer frequency, TF over GST control)"
same,binding signal,[17],"1.2 fold enrichment (6-mer frequency, TF over GST control)"
same,binding signal,[18],"1.35 fold enrichment (6-mer frequency, TF over GST control)"
same,binding signal,[19],"1.13 fold enrichment (6-mer frequency, TF over GST control)"
